We go through 58 compounds from PubChem BioAssay AID1662 (Broad Institute, 2009).

Molecules are shown by their SMILES. Hit rate of the full screen: of about 300,000 compounds, about 4,000 (1.3%) were called active. The sample as a whole holds a higher share of actives than the screen did. A number with no mark means an inactive call.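 The calls were made as follows: active = mean replicate score, as percent of positive control median, at least 50; inconclusive = mean below 50 but one replicate at or above 50; inactive = mean and every replicate below 50.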

The assay is described as follows: S. pyogenes SKKanGAS growth inhibitors in kanamycin, primary screen, streptokinase expression inhibitor project, SKKanGAS strain, BacTiter-Glo luminescence (AID 1662).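 Also: strain carries kanamycin resistance gene driven by streptokinase promoter and grows in 40 µg/ml kanamycin; loss of luminescence reflects streptokinase promoter inhibition or plain growth inhibition; 0% = median of DMSO wells and 100% = positive control at its reference dose.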 The following applies: 6 h, at 7.5 µM, stronger effect = higher value.
Turning to `N#C/C(=C(/O)COc1cccc2ccccc12)c1nc2ccccc2[nH]1`, the inhibition was 7.13%.

With `COc1cccc(NS(=O)(=O)c2ccc(-c3coc(C)n3)cc2)c1`, the inhibition was 2.27%.

On to `CS(=O)(=O)N(Cc1ccccc1Cl)c1ccc(C(=O)NCc2cccnc2)cc1`, for which the inhibition was -5.28%.

With `O=c1[nH]cnc2c1c(-c1ccccc1)cn2-c1ccc(F)cc1`, the inhibition is -1.74%.

On to `Oc1ccccc1C=NC1CCCCC1N=Cc1ccccc1O` (stereo not drawn), for which the inhibition was -8.77%.

With `COc1ccc(C(=O)NNC(=S)NC(=O)c2ccccc2)cc1`, the inhibition was 91.7% (active).

As for `CCOc1ccc2nc(NC(=O)CSc3nc4c(c(=O)n(C)c(=O)n4C)n3CC)sc2c1`, the inhibition is 4.34%.

Regarding `CC(C)Cn1c(N)c(C(=O)NCc2cccs2)c2nc3ccccc3nc21`, the inhibition was 88.2% (active).

Regarding `CCOC(=O)NNc1cc(C(F)(F)F)ccn1`, the inhibition was 0.731%.

Consider `COc1ccc2nc(Nc3nc4ccc(NC(C)=O)cc4s3)sc2c1`, for which the inhibition is 54.9% (active).

Consider `CCOCC(=O)Nc1ncc(S(=O)(=O)c2ccc([N+](=O)[O-])cc2)s1`, for which the inhibition was -0.334%.

With `C/C(=N\NC(=O)OC(C)(C)C)c1ccc[nH]1`, the inhibition is -6.42%.

On to `Cc1ccc(S(=O)(=O)N2CCOCC2)cc1C(=O)Nc1ccccc1N1CCCC1`, for which the inhibition was -4.42%.

Regarding `Cc1ccc2nc(Nc3ccccc3)cc(C)c2c1`, the inhibition was 0.508%.

`CCc1nc(NCCO)c(C#N)c2c1CCCC2`: the inhibition is -3.02%.

Turning to `COc1cc(NS(=O)(=O)c2ccc(N=Cc3c(C)[nH]n(-c4ccccc4)c3=O)cc2)nc(OC)n1`, the inhibition was 7.41%.

`O=C(Cc1ccc(S(=O)(=O)N2CCOCC2)s1)NCCOc1ccccc1F`: the inhibition was 2.98%.

In the case of `CC(=O)Nc1ccc(/C=N/NC(=O)c2cccs2)cc1`, the inhibition is 5.44%.

Turning to `O=C(NC1CCN(C(=S)NCc2ccco2)CC1)c1ccc(F)cc1`, the inhibition is 13.3%.

For the compound `Cc1ccc(-n2ncc3c2CC(C)(C)CC3NC(=O)Cc2c(C)noc2C)cc1` (stereo not drawn), the inhibition is -4.1%.

Turning to `COc1cc2nc(CN(C)Cc3ccc(F)cc3)[nH]c(=O)c2cc1OC`, the inhibition is 16.4%.

Turning to `CCCc1cc(=O)n2[nH]c(C)c(-c3ccc(Cl)cc3)c2n1`, the inhibition was 53.5% (active).

In the case of `FC(F)(F)c1cc(-c2ccco2)nc(NCc2ccc(Cl)cc2)n1`, the inhibition was 65.4% (active).

Turning to `Cc1nc2ccc(S(=O)(=O)N(C)CC(=O)NC(C)c3ccccc3)cc2s1` (stereo not drawn), the inhibition is -15%.

Regarding `Cc1ccc2sc(NNC(=O)c3ccc4c(c3)OCCO4)nc2c1C`, the inhibition is 52.7% (active).

For `O=C(Nc1c2c(nn1-c1ccccc1)CS(=O)(=O)C2)C1CCCC1`, the inhibition was -3.29%.

Turning to `CCOC(=O)c1ccc2c(c1)nc(SCC(=O)NC(C)C)n2CC`, the inhibition was -3.36%.

On to `CCN(CC)S(=O)(=O)c1ccc(N(C)Cc2ccc(C(F)(F)F)cc2)nc1`, for which the inhibition was -5.95%.

Turning to `O=C(NCc1nnc(SCC(=O)N2CCCc3ccccc32)o1)c1ccccc1F`, the inhibition was 3.7%.

As to `FC(F)(F)c1cccc(-c2cc3ccccc3nc2N2CCCC2)c1`, the inhibition is 51.7% (active).

Take `O=C(CCN1C(=O)[C@@H]2Cc3ccccc3CN2C1=O)NCc1ccccc1`: the inhibition was -1.78%.

As for `COc1ccc(Cc2nc(-c3ccccn3)no2)cc1OC`, the inhibition is 29.5%.

With `C[C@H]1[C@H]2c3nc4ccccc4n3C[C@H]1ON2C1CCCCC1`, the inhibition is -3.38%.

In the case of `COc1ccc(C(CNC(=O)c2ccc(S(=O)(=O)Nc3ccccc3C)cc2)N2CCOCC2)cc1` (stereo not drawn), the inhibition is -13.5%.

As for `COc1ccc(-c2cc(-c3ccc(N)cc3)nc(N)c2C#N)cc1OC`, the inhibition is 9.35%.

For `COc1cccc(CNC(=O)Cc2csc(Nc3nc(=S)[nH]c4ccccc34)n2)c1`, the inhibition was 5.91%.

As for `Cn1ccc(NC(=O)Nc2ccc(Cl)cc2)n1`, the inhibition is -3.73%.

Take `CCOc1ccc(C(=O)NC(=S)Nc2ccc(NC(=O)C(C)C)cc2)cc1[N+](=O)[O-]`: the inhibition was 19.7%.

For the compound `CC1(C)S[C@@H]2[C@H](N=CN3CCCCCC3)C(=O)N2[C@H]1C(=O)O`, the inhibition was -7.68%.

With `O=C1c2ccccc2S(=O)(=O)c2cc(N3CCN(c4ccccn4)CC3)ccc21`, the inhibition is 14.1%.

Take `C=CCNc1nc(N)c([N+](=O)[O-])c(NC2CCCCC2)n1`: the inhibition is 6.03%.

Consider `CC1=C(C(=O)Nc2ccccc2)C(c2cccs2)C(C#N)=C(SCC#N)N1` (stereo not drawn), for which the inhibition is 15.4%.

Take `COc1ccc(OC)c(NC(=O)c2ccc3c(c2)CCN3S(C)(=O)=O)c1`: the inhibition was -4.51%.

In the case of `Cc1scc(C(=O)NNC(=S)NCC(C)C)c1C`, the inhibition was -0.356%.

`Clc1ccc(Nc2nc(-c3cccs3)cs2)nc1`: the inhibition was 64.4% (active).

`Cc1ccc(OCC(=O)NCCCNC(=O)c2ccco2)cc1C`: the inhibition is 2.37%.

Consider `O=C(NCCS(=O)(=O)N1CCN(c2ccccc2)CC1)c1ccco1`, for which the inhibition was -0.162%.

Regarding `O=[N+]([O-])c1cc(S(=O)(=O)Nc2cccc(Cl)c2)ccc1N=Nc1c(O)[nH]c2ccccc12`, the inhibition is 59.8% (active).

For the compound `O=C(CCc1ccccc1)NNC(=O)COc1ccc(Cl)cc1`, the inhibition was 5.54%.

`COc1cc2c(cc1NC(=O)COC(=O)/C=C/c1ccccc1)oc1ccccc12`: the inhibition was -12.9%.

Turning to `Cc1cc(C)c(NC(=O)C[N+](C)(C)CC(O)COc2cccc3ccccc23)c(C)c1` (stereo not drawn), the inhibition is 29%.

On to `COc1ccc2nc(NC(=O)c3ccc(Br)s3)sc2c1`, for which the inhibition was 38.2%.

On to `O=C(Nc1cccc(Cl)c1)Nc1nnc(-c2ccccc2)o1`, for which the inhibition is 5.48%.

Consider `COc1ccc(-c2cn[nH]c2-c2ccc(OC)cc2)cc1`, for which the inhibition was 75.3% (active).

For the compound `O=C(CN1C(=O)/C(=C\c2ccccc2F)SC1=S)Nc1nc2ccccc2s1`, the inhibition was 94.2% (active).

For the compound `Cc1nc2nc(C)c(NS(=O)(=O)c3ccc(C(C)(C)C)cc3)c(=O)n2[nH]1`, the inhibition was 19.7%.

Regarding `O=C(COC(=O)CNS(=O)(=O)c1ccc(F)c(F)c1F)NC1CCCC1`, the inhibition was 2.52%.

`Cc1ccc2c(C)c(C(=O)N3CCN(c4ccncc4)CC3)oc2c1C`: the inhibition was 4.31%.

What is called inhibition is the drop in the measured response relative to a control, in per cent.
